DAGLB inh: blocks human DAGLB lipase activity; Q8NCG7; HEK293T DAGLB membrane lysate, EnzChek fluorogenic substrate; inhibition, % at 5.17 µM; hit rate 0.059% among 340,000; AID 504411; in the data active = inhibition above about 34%;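 also: 0% = enzyme with vehicle and 100% = wells lacking enzyme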
hiPSC survival: increases survival of single human iPS cells; hiPSC single-cell survival, ATPlite luminescence; 100% = ROCK inhibitor wells, 0% = DMSO; survival enhancement, % at 20 µM; hit rate 0.044% among 360,000; in the data active = survival enhancement above about 18%;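 also: cells exposed to compounds for 16 hours before the ATP read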
TMEM16A act: activates or potentiates the mouse TMEM16A chloride channel | B-score at 10 µM | hit rate 0.3% among 340,000 | AID 623877 | HEK293 TMEM16A/YFP-H148Q/I152L, iodide quench fluorescence; stronger effect = lower value;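 active = fluorescence-ratio B-score plate-corrected deviation score at least 3 library SD below zero, with starting fluorescence score within 5 deviations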;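 also: channel opened by trigger with iodide after compound preincubation; score built on the fluorescence ratio of max minus min over baseline; more negative score means more quench and so TMEM16A activation or potentiation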
ABCB6 inh 2: inhibitors of human ABC transporter ABCB6; K562-ABCB6 porphyrin accumulation, flow cytometry, 1 h; stronger effect = lower value; Q9NP58; fluorescence ratio to DMSO, % at 10 µM; hit rate 0.19% among 360,000;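 active = fluorescence ratio to DMSO below 75%, the collection mean minus 3 SD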;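 also: signal is porphyrin accumulated inside mitochondria; 100% equals median channel fluorescence of DMSO control wells; lower ratio means ABCB6 inhibition with less porphyrin fluorescence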
TMEM16A inh: mouse TMEM16A channel inhibition, primary screen; normalized B-score (activity score, 25-100; higher = stronger inhibition) at 10 µM; hit rate 1.2% among 310,000; HEK293 TMEM16A/YFP iodide influx fluorescence, ionomycin; Q8BHY3;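 active = ratio plate-corrected score three or more library SD toward inhibition, starting fluorescence score within five deviations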;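 also: score derived from kinetic fluorescence span divided by baseline fluorescence per well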
* = called active by the depositor; i = inactive; · = no result shown. Rows were chosen to be rich in hits. Some 1.5% of all compounds tested hit in one or more screens of this group.

SMILES | DAGLB inh | hiPSC survival | TMEM16A act | ABCB6 inh 2 | TMEM16A inh
COc1cccc(OC)c1C(=O)NNC(=O)c1cccc(COc2ccc3c(c2)CCC3)c1 | -1 | -5 | i | 95 | 25*
C[C@H](NC(=O)c1[nH]cnc1C(=O)Nc1ccc(CNC(=O)OC(C)(C)C)cc1)C(=O)OCc1ccccc1 | -1 | 1 | i | 97 | 100*
CC(C)(C)c1ccc(C2=CC(c3ccccc3F)n3ncnc3N2)cc1 (stereo unspecified) | -7 | 0 | i | 94 | i
COc1ccc(CN2C(=O)c3ccccc3C2OC)cc1 (stereo unspecified) | -4 | 0 | i | 96 | i
O=c1cc(C(F)(F)F)nc(SCc2cccc3ccccc23)[nH]1 | 16 | 0 | i | 101 | 25*
COc1ccc(NCc2ccsc2)cc1 | 0 | 0 | i | 91 | i
CCN(c1ccccc1)S(=O)(=O)c1cc(C(=O)Nc2ccccc2Cl)ccc1F | -10 | -1 | i | 99 | i
CCOc1cc(N2CCOCC2)c(OCC)cc1NC(=O)c1ccccc1N1CCCC1=O | -2 | 0 | · | 97 | ·
CCNC(=O)C1(C)CCN(C(=O)c2ccc(F)c(Cl)c2)C1 (stereo unspecified) | · | 2 | · | 110 | ·
COCCN1C(=O)/C(=C/c2ccc(OCc3ccc(C(=O)O)cc3)c(OC)c2)SC1=Nc1ccccc1 | 2 | 2 | i | 102 | 100*
CC(C(=O)Nc1ccccc1)c1ccc(-c2ccccc2)c(F)c1 (stereo unspecified) | -9 | 3 | i | 115 | 100*
Cc1ccc(-c2cc(Cc3ccc(N(C)C)cc3)c(=O)[nH]n2)cc1 | · | 0 | i | 97 | i
O=S(=O)(c1ccc(OCc2ccc(Br)cc2)cc1)N1CCOCC1 | 0 | -1 | i | 96 | ·
Cc1cccc(-c2nc(CN3CCCC(C(=O)NC4CCCCC4)C3)c(C)o2)c1 (stereo unspecified) | -2 | -1 | i | 90 | 25*
CCN(CC(=O)Nc1c(F)cccc1F)C(=O)Cc1ccc(S(=O)(=O)N2CCOCC2)s1 | 2 | 0 | i | 98 | ·
c1nc2n(n1)C1=C(CCCC1)C1(CCCCC1)N2 | -1 | -1 | -4.8* | 104 | i
COc1ccc(OC)c(/C=C2\SC(N3CCCC(C)C3)=NC2=O)c1 (stereo unspecified) | 0 | 0 | i | 94 | 100*
OC(CN1c2ccccc2Sc2ccccc21)Cn1nnc2ccccc21 (stereo unspecified) | 3 | 0 | i | 100 | 100*
O=C(Nc1cccc(Br)c1)c1ccc2c(c1)SC1=NS(=O)(=O)CCN12 | 1 | 0 | i | 95 | ·
CCOc1ccccc1NC(=O)c1sc2ncn(CC(=O)N3CCOCC3)c(=O)c2c1C | -2 | 0 | i | 100 | i
COc1cccc(CNc2nc3cc(-c4ccc(OC)cc4C)sc3c(=O)n2C)c1 | · | 0 | · | 98 | ·
CC(=O)N1CCCc2cc(S(=O)(=O)N3CCCC(C(=O)N4CCN(c5ccccc5)CC4)C3)ccc21 (stereo unspecified) | -1 | 0 | i | 94 | i
CSc1ccc(-c2sc(Nc3cccc4ccccc34)n[n+]2-c2ccccc2)cc1 | 4 | -1 | i | 101 | i
COc1ccc(OCCCCc2c(C)n[nH]c2C)cc1 | -1 | 0 | i | 96 | 25*
CCCc1nn2c(-c3ccccc3)nnc2o1 | 0 | -2 | · | 99 | ·
SMILES | DAGLB inh | hiPSC survival | TMEM16A act | ABCB6 inh 2 | TMEM16A inh
Cc1c(-c2ccc(F)cc2)[n+](=O)c2c(n1[O-])CCCCC2 | 3 | -1 | -6.9* | 102 | i
COc1cccc(N2CCN(C(=O)CCc3nnc4ccc(N5CCCC5)nn34)CC2)c1 | 0 | 0 | i | 101 | i
Cc1ccc(-c2csc3ncnc(N4CCN(S(=O)(=O)c5ccc(C#N)cc5)CC4)c23)cc1 | -5 | -2 | · | 97 | ·
Cc1occc1-c1nnc(SCC(=O)NCc2cccs2)n1CC1CCCO1 (stereo unspecified) | 0 | 0 | -9.5* | 86 | ·
CCCOc1ccc(C(=O)NNC(=S)NC(=O)c2cccs2)cc1 | 4 | 0 | i | 101 | 100*
O=C(Nc1ccccc1)Nc1ccc(F)c([N+](=O)[O-])c1 | -3 | 2 | i | 97 | 25*
COc1cc(/C=C2\SC(=Nc3ccc(O)cc3)NC2=O)cc(OC)c1O | 0 | 1 | -4.7* | 230 | i
CCN1C(=O)c2cccc3c(S(=O)(=O)Nc4ccccc4)ccc1c23 | -3 | -2 | i | 102 | i
Cc1cccc(S(=O)(=O)N(C)C[C@H]2OCc3cnnn3CCCC(=O)N([C@H](C)CO)C[C@@H]2C)c1 | 2 | -2 | · | 98 | ·
Cn1cc[nH]c1=S | 4 | 2 | -13* | 103 | ·
CCc1nc(SCc2nc3ccccc3[nH]2)c2oc3ccccc3c2n1 | -5 | -1 | i | 93 | 25*
CCOC(=O)N/N=C/c1c(C)nn(-c2ccccc2Cl)c1Cl | 3 | -2 | i | 88 | i
COc1ccc(S(=O)(=O)NCCC(=O)OCC(=O)NC2CC2)cc1 | 1 | 0 | i | 100 | ·
O=C(Nc1ccc(OCC(F)(F)C(F)F)c(C(F)(F)F)c1)c1ccc(Cl)cc1 | -10 | -1 | i | 90 | 100*
CC(NC(=O)c1cc(COc2ccc3ncccc3c2)on1)c1ccc(F)cc1 (stereo unspecified) | 4 | -1 | i | 97 | i
COCCOC(=O)C1=C(C)N(Cc2ccccc2)C(=O)NC1c1ccc(OC)cc1 (stereo unspecified) | -3 | 0 | i | 94 | 100*
Cc1ccc2c(c1)N(S(=O)(=O)c1ccc(CN3C(=O)c4cccnc4C3=O)cc1)CCO2 | -1 | 0 | -23* | 97 | i
CNC(CC(=O)c1ccc([N+](=O)[O-])cc1)C(Cl)(Cl)Cl (stereo unspecified) | 4 | -2 | i | 95 | 25*
O=C(CCl)NC1(C(=O)O)CCCC1 | 1 | -1 | · | 100 | ·
O=C(NC(Nc1ncc(S(=O)(=O)c2ccc([N+](=O)[O-])cc2)s1)(C(F)(F)F)C(F)(F)F)c1ccc(Cl)cc1 | 14 | -3 | i | 91 | 100*
COc1ccccc1CCNC(=O)C(=O)NCC1OCCN1S(=O)(=O)c1ccc(OC)c(OC)c1 (stereo unspecified) | -2 | -2 | i | 95 | 100*
CN1CCc2c(sc3c2C(=O)NC(c2cccs2)N3)C1 (stereo unspecified) | -6 | 1 | i | 114 | i
CC(C)(C)c1cc(-c2csc(Nc3ccccc3)[n+]2Cc2ccc(C(=O)O)cc2)cc(C(C)(C)C)c1O | 11 | 0 | i | 98 | 100*
CCC(C)N(C(=O)CSc1nnc(C)n1C)C1CCS(=O)(=O)C1 (stereo unspecified) | -3 | 0 | i | 95 | i
Cc1ccc(S(=O)(=O)N2[C@@H](c3ccc(Cl)cc3)C(C(=O)O)=CC[C@H]2c2ccc(Cl)cc2)cc1 | 9 | -1 | i | 102 | 100*
O=C(O)c1ccc(CSc2nnc(-c3ccccc3Br)o2)cc1 | 0 | -1 | i | 96 | i
C=CCn1c(COc2ccc(F)cc2)nnc1SCC(=O)NC1CCS(=O)(=O)C1 (stereo unspecified) | 0 | 1 | i | 71* | i
Cc1cc(NC(=O)c2ccc(C#N)cc2)n(-c2ccccn2)n1 | 0 | 1 | -30* | 93 | i
